Compound activity (PubChem)
Shown are actives, neighbours in structure and some others; about 3.7% of the full set was active somewhere.
NLRP3 yeast inh: blocks the NALP3 inflammasome reconstituted in yeast | 330,000 compounds, 0.39% hits | inhibition, % at 10 µM | AID 2825 | Yeast reconstituted NLRP3/ASC/caspase-1, beta-gal luminescence, 24 h;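 active = inhibition of 50% or more; inactive = inhibition below 50%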;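 note: plate controls were induced DMSO wells for no effect and uninduced yeast grown without galactose for full effect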
tim10-1 inh: growth inhibitors of tim10-1 mutant yeast | S. cerevisiae tim10-1 ts strain growth, BacTiter-Glo, 24 h | inhibition, % at 20 µM | 330,000 compounds, 2.2% hits | AID 463190;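 active = inhibition of at least 40%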;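 note: mutant grown at 25 °C; 0% = DMSO wells with yeast and 100% = wells holding no yeast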
TIM10 inh: TIM10 yeast growth inhibition. S. cerevisiae TIM10 strain growth, BacTiter-Glo luminescence, 24 h. inhibition, % at 10 µM. 330,000 compounds, 1.4% hits;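 active = inhibition of 40% or more at the single tested concentration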;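 note: wild-type TIM10 isogenic control strain grown at permissive 25 °C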
PfHsp90 set2: growth inhibition of yeast expressing Plasmodium Hsp90 | 310,000 compounds, 0.32% hits | AID 504621 | inhibition, % at 9.4 µM | S. cerevisiae expressing PfHsp90, BacTiter-Glo ATP, 48 h; yeast lacking PDR1 and PDR3 efflux regulators;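 active = every replicate shows inhibition above about 80%, whatever the replicate mean, limit read from the data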;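 note: 0% = DMSO neutral controls and 100% = 20 µM radicicol positive controls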
tim23-1 inh: inhibits growth of tim23-1 mutant yeast; AID 463212; 330,000 compounds, 1.3% hits; inhibition, % at 20 µM; S. cerevisiae tim23-1 growth, BacTiter-Glo luminescence, 24 h;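 active = growth inhibition of the mutant yeast at or above 50%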;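 note: temperature-sensitive mutant grown at 25 °C; plate controls were DMSO-treated mutant yeast for no effect and medium wells lacking yeast for full effect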
tim10-1 conf: confirmation of tim10-1 mutant yeast growth inhibitors; shares compounds with tim10-1 inh; inhibition, % at 20 µM; 7,400 compounds, 56% hits; S. cerevisiae tim10-1 ts strain growth, BacTiter-Glo, 24 h; AID 463213;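 active = inhibition of yeast growth at or above a set limit in either of two repeat tests at 20 µM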;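 note: tim10-1 mutant grown at permissive 25 °C to find synthetic lethal compounds; 0% = DMSO yeast wells and 100% = medium wells without yeast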
tim10 confirm: TIM10 yeast growth inhibition, confirmed. S. cerevisiae tim10 strain growth, BacTiter-Glo luminescence, 24 h. 4,600 compounds, 63% hits. inhibition, % at 10 µM. shares compounds with TIM10 inh;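 active = inhibition of yeast growth at or above a set limit in either of two replicates at 10 µM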;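 note: this counterscreen used the strain with wild-type TIM10; 0% = yeast with DMSO and 100% = medium wells lacking yeast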
tim23-1 conf: confirmation of tim23-1 mutant yeast growth inhibitors | shares compounds with tim23-1 inh | S. cerevisiae tim23-1 growth, BacTiter-Glo luminescence, 24 h | inhibition, % at 20 µM | 4,400 compounds, 83% hits | AID 463218;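 active = inhibition above about 39% in either of two replicate wells at 20 µM, limit read from the data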;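 note: temperature-sensitive tim23-1 mutant grown at 25 °C; 0% = DMSO wells with yeast and 100% = medium wells without yeast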
* = called active by the depositor; nt = not tested or not shown.

SMILES	NLRP3 yeast inh	tim10-1 inh	TIM10 inh	PfHsp90 set2	tim23-1 inh	tim10-1 conf	tim10 confirm	tim23-1 conf
Cc1ccc(N2C(=O)c3ccccc3C2=O)cc1	-3	0	-7	0	2	nt	nt	nt
CN1CCN(c2ccccc2NC(=O)c2ccc(-c3ccc(Cl)cc3Cl)o2)CC1	28	56*	46*	6	4	55*	48*	nt
N/C(Cc1cccs1)=N\OC(=O)COc1ccc(Br)cc1Cl	28	58*	38	13	68*	59*	nt	87*
COc1cccc(/C=N/n2c(CO)nc3ccccc32)c1OC	5	34	1	nt	13	nt	nt	nt
COc1ccccc1C1CCN(c2ccc(CO)cc2[N+](=O)[O-])CC1	17	64*	42*	-6	64*	61*	36*	73*
COc1ccccc1NC(=O)c1ccc(NC(=O)c2ccco2)cc1	29	12	-2	-34	20	nt	nt	nt
COCc1cc(C)n(CC(=O)Nc2ccc3c(c2)OCO3)c(=O)c1C#N	6	2	9	-9	6	nt	nt	nt
COc1cc(/C=C/C(=O)c2ccccc2O)cc(OC)c1OC	25	53*	37	-12	62*	43*	nt	55*
O=c1cc(-c2ccc(C3CCCCC3)cc2)[nH][nH]1	16	59*	29	94*	74*	32*	nt	-4
CCOc1c(Br)cc(/C=C(\C#N)C(=O)NC2CC2)cc1OC	14	85*	56*	20	87*	78*	67*	84*
C[C@@H]1COC(=O)[C@@H](NC(=O)OCC2c3ccccc3-c3ccccc32)C/C=C\C[C@@H](CC(=O)N(CCO)Cc2ccccc2)C(=O)N1	15	3	-4	-4	14	nt	nt	nt
N/C(=N\OC(=O)Nc1ccccc1)c1ncc([N+](=O)[O-])s1	19	51*	57*	12	77*	48*	60*	19
Cc1cc(Nc2ccccc2)nc(-c2ccccc2O)n1	7	63*	56*	-58	65*	55*	66*	68*
Cc1ccc(S(=O)(=O)c2ccc([N+](=O)[O-])cn2)cc1	-31	73*	73*	95*	75*	68*	70*	75*
COc1ccc(C(NC(C)=O)c2ccc3cccnc3c2O)c(OC)c1 (centres undefined)	13	14	1	nt	-11	nt	nt	nt
O=C(CCNc1cccc(F)c1)c1cccc([N+](=O)[O-])c1	1	35	-1	-20	19	nt	nt	nt
CCN(Cc1ccccc1)C(c1ccccn1)c1nnnn1C(C)(C)CC (centres undefined)	14	42*	52*	-1	66*	47*	51*	55*
Nc1cccc2c1C(=O)N(C(=O)/C=C/c1ccc(F)cc1)C2=O	-6	59*	49*	14	74*	61*	47*	86*
COc1ccc(-c2cccc(C3CC=CC4C3C(=O)N(Cc3ccccc3)C4c3ccc(OC)c(Cl)c3)c2)cc1 (centres undefined)	14	49*	67*	-9	58*	37*	23	62*
O=C(c1cccc([N+](=O)[O-])c1)N1CCCC(C(=O)N2CCc3ccccc3C2)C1 (centres undefined)	1	2	4	-22	12	nt	nt	nt
Cc1cccc(OC(C)C(=O)NC2CCS(=O)(=O)C2)c1C (centres undefined)	10	24	1	8	-4	nt	nt	nt
O=C(COC(=O)c1ccccc1[N+](=O)[O-])Nc1nnc(-c2ccccc2)o1	22	6	1	nt	13	nt	nt	nt
Oc1c(Br)cc(Br)cc1C=NCc1ccccc1	29	55*	59*	96*	85*	39*	33*	90*
O=Nc1c(O)n(Cc2ccc(Cl)cc2Cl)c2ccccc12	2	52*	42*	6	38	18	39*	nt
CC(C)Cn1c(=O)c(C(=O)Nc2cnccn2)c(O)c2ccccc21	2	-16	10	11	22	nt	nt	nt
